Screens from PubChem BioAssay.
Rows were chosen to be rich in hits. Some 4.2% of all compounds tested hit in one or more screens of this group.
MITF act: MITF TRPM1 promoter activation in melanoma cells; activation, % at 12.5 µM; SK-MEL-5 TRPM1-promoter luciferase, 24 h; % of positive control, neutral wells = 0; actives 0.75% (n = 300,000); AID 588334;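 active means mean activation of at least 80% with every replicate also reaching 80%; inconclusive means mean reaches 80% but some replicate falls short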
AHR activator: human AHR activation. actives 2.5% (n = 320,000). activation, % at 5 µM. AHR-responsive luciferase reporter cells, luminescence. P35869; in the data active means activation above about 47%
Wnt bcat act: Wnt/beta-catenin pathway activation; Wnt/beta-catenin reporter cell assay, activator, plate reader; activation, % at 9.35 µM; actives 1.2% (n = 300,000); AID 743398; in the data active means activation above about 30%, passing the limit was not always enough; inconclusive means no clear call, values can overlap the other calls
esBAF inh: SWI/SNF esBAF complex inhibition | actives 2% (n = 350,000) | reporter increase, % at 12.5 µM | mouse ES cells, Bmi1-luciferase knock-in reporter, 24 h; 100% = twice the neutral-well signal | AID 602393; in the data active means activation above about 40%; inconclusive means no clear call, values can overlap the other calls;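 further: a rise in the Bmi1 reporter signal indicates esBAF inhibition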
GAA850 FXN act: activators of GAA850 frataxin (FXN) promoter; HEK293 lucGAA850 FXN promoter luciferase reporter, 24 h; percent of 10 µM SAHA response; activation, % at 6 µM; actives 0.56% (n = 360,000); AID 540364;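 active means activation above the average of all compounds screened plus 3 SD, cutoff fixed separately per campaign, cut at about 7.5% in these data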
A number is an active result; . = inactive; ? = inconclusive; / = not tested or not shown.

SMILES	MITF act	AHR activator	Wnt bcat act	esBAF inh	GAA850 FXN act
O=C(N/N=C/c1ccc2nccnc2c1)c1ccncc1	/	.	.	/	.
COc1ccc(S(=O)(=O)N[C@@H]2CC[C@@H](CC(=O)O)O[C@H]2CO)cc1	/	/	/	.	/
O=C(Cn1nnc2ccccc21)c1ccc(Br)cc1	.	.	.	.	.
C[C@@H]1CN([C@@H](C)CO)C(=O)c2cc(-c3cccc(C#N)c3)cnc2O[C@@H]1CN(C)Cc1ccc(F)cc1	/	/	/	.	/
CC(=O)Nc1ccc2oc(-c3ccccc3)nc2c1	.	.	64	/	.
CC(C)C(=O)Nc1cccc(-c2nc3ccccc3o2)c1	.	.	/	41	.
COc1ccc(NC2=C(NC(C)=O)C(=O)c3ccccc3C2=O)cc1	.	.	.	.	.
CCOc1[nH]n(-c2ccccc2)c(=O)c1C=NCC(=O)OC	.	.	.	.	.
O=C(Nc1cccc(-c2ccc(N3CCOCC3)nn2)c1)c1ccccc1	?	.	.	.	.
c1ccc(CSc2nnc(-c3cccnc3)o2)cc1	.	.	.	42	.
c1cncc(-c2noc(CC3CCCCC3)n2)c1	.	.	/	42	.
COc1ccc(S(=O)(=O)Nc2ccc3c(c2)C(=O)N([C@H](C)CO)C[C@@H](C)[C@@H](CN(C)Cc2ccc(C(=O)O)cc2)OCCCC[C@H](C)O3)cc1	/	/	/	.	/
CN(C)C(=O)c1ccc(-c2ccc3c(c2)[C@H]2[C@H](CCN2C(=O)C2CC2)[C@@H](CO)N3C)cc1	/	/	/	.	/
COc1ccc(-c2ocnc2C(=O)Nc2ccccc2N2CCCCC2)cc1	.	.	.	.	.
Cc1noc(C)c1S(=O)(=O)Nc1ccc2c(c1)C(=O)N([C@@H](C)CO)C[C@H](C)[C@@H](CN(C)S(=O)(=O)c1ccc(Cl)cc1)OCCCC[C@@H](C)O2	/	/	/	.	/
CC(C)C#Cc1ccc2c(c1)O[C@H](CN(C)Cc1cncnc1)[C@@H](C)CN([C@@H](C)CO)S2(=O)=O	/	/	/	.	/
OCCOCCn1c(CCNc2nc(-c3ccc(Cl)cc3)cs2)nc2cc(Cl)c(Cl)cc21	.	59	.	.	.
COC(=O)C(Cc1ccc(O)cc1)NC(=O)c1ccc2c(c1)OCCO2 (stereo not given)	.	.	.	55	.
COCC1CCN(C(=O)c2ccc3oc(CCCc4ccccc4)nc3c2)C1 (stereo not given)	.	.	.	46	.
COc1cccc(/C=N/n2c(-c3n[nH]c4c3CCC4)n[nH]c2=S)c1OC	.	51	.	/	.
CCC(=O)N1[C@@H]2Cn3c(ccc(-c4ccccc4)c3=O)[C@H]1[C@@H](C(=O)N(C)C)[C@@H]2CO	/	/	/	.	/
Cc1ccccc1Nc1nc(N)nc(COC(=O)c2cccn2C)n1	/	.	66	48	.
Cc1[nH]n(-c2ccccc2)c(=O)c1N=Nc1nccs1	/	86	/	.	.
CN(C)c1ccc(/C=N/NC(=O)c2sccc2-n2cccc2)cc1	.	72	.	/	.
Cc1ccc(-n2ncc3c(NCc4cccnc4)ncnc32)cc1C	.	.	.	75	.
SMILES	MITF act	AHR activator	Wnt bcat act	esBAF inh	GAA850 FXN act
O=C(Nc1ccc(F)cc1)N1C[C@H]2[C@@H](c3ccccc31)[C@@H](CO)N2C(=O)c1ccccc1	/	/	/	.	/
N#CCSc1n[nH]c2nc3c(c(=O)n12)C1(CCCC1)Cc1ccccc1-3	.	51.9	/	/	.
Cc1nn(-c2ccc(Cl)cc2)c2sc(C(=O)c3c(N)n(C)c(=O)n(C)c3=O)cc12	/	47.1	/	.	.
N#Cc1cccnc1Nc1ccc(Cl)cc1	.	54.6	.	.	.
Cc1ccc(S(=O)(=O)N(C)C[C@H]2Oc3ccc(NC(=O)Nc4ccc5c(c4)OCO5)cc3C(=O)N([C@H](C)CO)C[C@H]2C)cc1	/	/	/	.	/
CCC1(CC)Nc2ccccc2C(=O)N1c1ccc(NC(C)=O)cc1	.	.	.	.	.
CCN(CC)c1ccc(/C=N/NC(=O)c2cc3ccccc3[nH]2)cc1	.	58	.	.	.
Cc1cccc(N/C=C/C(=C(C#N)C#N)N(C)C)c1	.	48	/	/	.
O=C(Nc1ccc(Cl)cc1)N[C@H]1CC[C@@H](CCn2cc(C3(O)CCCC3)nn2)O[C@@H]1CO	/	/	/	.	/
Cc1ccc(N2C(=O)c3ccc(N)cc3C2=O)cc1	/	51.1	68.8	66.9	.
CCCNC(=O)C[C@H]1C[C@H]2c3cc(NC(=O)C4CCOCC4)ccc3O[C@H]2[C@@H](CO)O1	/	/	/	.	/
COc1ccc(NC(=O)Nc2ccc3c(c2)C(=O)N([C@@H](C)CO)C[C@@H](C)[C@H](CN(C)S(=O)(=O)c2cn(C)cn2)OCCCC[C@@H](C)O3)cc1	/	/	/	.	/
O=C(Nc1ccc(Cl)cc1)Nc1nnc(Cc2ccc([N+](=O)[O-])cc2)s1	.	.	48	/	.
C/C=C/c1ccc2c(c1)O[C@@H](CN(C)CC1CCOCC1)[C@H](C)CN([C@H](C)CO)S2(=O)=O	/	/	/	.	/
O=C(C[C@H]1C[C@@H]2c3cc(NC(=O)CC4CC4)ccc3O[C@@H]2[C@@H](CO)O1)NCc1cccc(F)c1	/	/	/	.	/
CN=c1nc(-c2ccccc2)n(-c2ccccc2)s1	.	.	.	55	.
CO[C@H]1CN(C)C(=O)c2cc(NC(=O)C3CCC3)ccc2OC[C@@H](C)N(Cc2cccnc2)C[C@@H]1C	/	/	/	.	/
CC1CC1C(=O)Nc1nc(-c2ccccn2)cs1 (stereo not given)	.	.	.	51	.
O=C(Nc1ccc2oc(=O)ccc2c1)c1ccccc1[N+](=O)[O-]	.	.	.	/	.
COc1ccc(NC(=O)N(C)C[C@@H]2Oc3c(NS(=O)(=O)c4ccc(F)cc4)cccc3C(=O)N([C@@H](C)CO)C[C@H]2C)cc1	/	/	/	.	/
CCCNC(=O)C[C@@H]1CC[C@@H]2[C@H](COC[C@@H](O)CN2Cc2cccc(F)c2)O1	/	/	/	.	/
Cc1noc(C)c1NC(=O)Nc1cccc2c1O[C@@H](CN(C)CC1CC1)[C@H](C)CN([C@H](C)CO)C2=O	/	/	/	.	/
Cc1sc2ncnc(NCc3cccnc3)c2c1C	.	61	.	/	.
O=C(Cc1ccc(Cl)cc1)Nc1cccnc1	/	.	.	.	.
O=C(Nc1ccc2c(c1)Cc1ccccc1-2)c1ccc(Br)o1	.	.	.	51	.
SMILES	MITF act	AHR activator	Wnt bcat act	esBAF inh	GAA850 FXN act
Cc1ccc(NC(=O)CO/N=C/c2ccc(N(C)C)cc2)cc1	.	.	.	/	.
Cc1ccc2nc(-c3ccc(SCC(=O)N4CCc5ccccc54)nc3)[nH]c2c1	.	59	.	/	.
O=c1c2ccccc2oc2ccc(NCCCn3ccnc3)cc12	.	.	34	.	.
Cc1ccc(OCC(=O)O)c(-n2nc3ccccc3n2)c1	.	.	/	.	.
Cc1ccc(NC(=S)NC(=O)C2CCCCC2)c(Br)c1	.	.	.	63	.
COCC(=O)Nc1ccc2c(c1)OC[C@@H](C)N(C(=O)c1ccccc1F)C[C@@H](C)[C@@H](OC)CN(C)C2=O	/	/	/	.	/
C=CCNC(=O)C1CC(=O)N(c2ccc(OCc3ccc(F)cc3)cc2)C1 (stereo not given)	.	.	37	?	.
O=C(Nc1ccc2oc(-c3ccc(Cl)c(Cl)c3)nc2c1)c1ncn[nH]1	.	.	42	52	.
CN(C)CCCNC(=O)C[C@@H]1CC[C@@H]2[C@H](COc3ccc(NC(=O)c4ccccc4F)cc3C(=O)N2C)O1	/	/	/	.	/
Cn1ccsc1=NC(=O)c1ccc(S(=O)(=O)C(F)F)cc1	.	.	.	58.5	.
CCOn1c(=O)c(-c2ccccc2)[n+]([O-])c2ccccc21	.	.	.	.	.
COc1ccc(-c2sc3ccccc3c2C#CCCO)cc1	.	.	.	.	.
